Laboratory results reported in the supplement of paper PMC6555819.

How the values were obtained:
Test in all cases: PBM binding z-score (relative to random genomic background probes); higher = stronger binding; sequences stand for … in GC…GCGATTGACAGCGTAGAATGAAGG
[1] = test system: FXR:RXRa (NR concentration 270 nM, RXRa partner concentration 90 nM)
How it was run: (§1)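 Random background probes are the reference for binding z-scores. These scores derive from regression-normalized fluorescence on custom Agilent 4×180K protein-binding microarrays incubated 1 h with ligand-free nuclear receptor dimers. Binding was detected with antibodies against each partner (one per run).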

[2] = test system: LXRa:RXRa (NR concentration 270 nM, RXRa partner concentration 90 nM)
How it was run: as §1

[3] = test system: LXRa homodimer (NR concentration 270 nM)
How it was run: as §1

[4] = test system: LXRb:RXRa (NR concentration 270 nM, RXRa partner concentration 90 nM)
How it was run: as §1

[5] = test system: LXRb homodimer (NR concentration 270 nM)
How it was run: as §1

[6] = test system: PPARa:RXRa (NR concentration 270 nM, RXRa partner concentration 90 nM)
How it was run: as §1

[7] = test system: PPARg:RXRa (NR concentration 180 nM, RXRa partner concentration 90 nM)
How it was run: as §1

[8] = test system: PPARg:RXRa 270nM:90nM, anti-RXR (NR concentration 270 nM, RXRa partner concentration 90 nM)
How it was run: as §1

[9] = test system: PPARg:RXRa 30nM:10nM, anti-RXR (NR concentration 30 nM, RXRa partner concentration 10 nM)
How it was run: as §1

[10] = test system: PPARg:RXRa 90nM:30nM, anti-RXR (NR concentration 90 nM, RXRa partner concentration 30 nM)
How it was run: as §1

[11] = test system: PPARg:RXRa DBDmut IVT, anti-RXR (DBD mutation: RXRa K156A/R161A, NR concentration 270 nM, RXRa partner concentration 90 nM)
How it was run: as §1

[12] = test system: PPARg:RXRa IVT, anti-PPARg (NR concentration 270 nM, RXRa partner concentration 90 nM)
How it was run: as §1

[13] = test system: PPARg DBDmut:RXRa IVT, anti-PPARg (DBD mutation: PPARg1 K132A/R137A, NR concentration 270 nM, RXRa partner concentration 90 nM)
How it was run: as §1

[14] = test system: PPARg DBDmut IVT, anti-PPARg (DBD mutation: PPARg1 K132A/R137A, NR concentration 270 nM)
How it was run: as §1

[15] = test system: PPARg homodimer (NR concentration 180 nM)
How it was run: as §1

[16] = test system: PXR:RXRa (NR concentration 270 nM, RXRa partner concentration 90 nM)
How it was run: as §1

[17] = test system: PXR homodimer (NR concentration 270 nM)
How it was run: as §1

[18] = test system: RARa:RXR (NR concentration 270 nM, RXRa partner concentration 90 nM)
How it was run: as §1

[19] = test system: RARa homodimer (NR concentration 270 nM)
How it was run: as §1

[20] = test system: RARb:RXRa (NR concentration 270 nM, RXRa partner concentration 90 nM)
How it was run: as §1

Sequence | PBM binding z-score [1] | PBM binding z-score [2] | PBM binding z-score [3] | PBM binding z-score [4] | PBM binding z-score [5] | PBM binding z-score [6] | PBM binding z-score [7] | PBM binding z-score [8] | PBM binding z-score [9] | PBM binding z-score [10] | PBM binding z-score [11] | PBM binding z-score [12] | PBM binding z-score [13] | PBM binding z-score [14] | PBM binding z-score [15] | PBM binding z-score [16] | PBM binding z-score [17] | PBM binding z-score [18] | PBM binding z-score [19] | PBM binding z-score [20]
TGAATGAGGTTAGAAGATCAGGGAACGTTGCAAA | 0.452 | 0.337 | -0.383 | 0.0743 | -0.188 | 1.59 | 0.84 | 1.29 | 0.759 | 0.966 | 0.481 | 1.07 | 0.215 | 0.423 | 0.0749 | 0.145 | -0.0637 | 0.485 | 0.14 | 0.954
TCCAGTTGGTCACGGAGGTCACACACGACGGGTA | 3.34 | 3.57 | 2.25 | 3.33 | 0.101 | 3.95 | 3.15 | 3.83 | 2.94 | 3.43 | 2.14 | 3.9 | 0.387 | 0.563 | 2.63 | 4.5 | 1.2 | 4.33 | 0.942 | 4
ATCGAAAGGTGGAGGTGAGTATAGAGAAAGGGAA | 0.433 | 0.583 | -0.00361 | 0.504 | 0.617 | 0.622 | 0.263 | 0.302 | 0.265 | 0.243 | -0.413 | 0.772 | -0.138 | -0.168 | 0.613 | 0.147 | 0.659 | 0.0317 | 1.06 | 1.28
ATCTCTAGGTAACAAGTTCAATGAAAGAGAGGAC | 1.38 | 1.5 | 1.01 | 1.42 | 1.28 | 2.44 | 2.44 | 2.87 | 1.22 | 2.61 | 3.6 | 3.31 | 1.41 | 1.75 | 1.45 | 2.68 | 3.18 | 1.75 | 1.83 | 2.18
AGAATGAGGTTACCAAAGATCAGGTAAACGCTTG | 1.72 | 5.99 | -0.313 | 3.44 | -0.454 | 3.43 | 2.76 | 2.77 | 1.12 | 1.9 | 3.32 | 3.43 | 0.874 | 0.666 | 0.758 | 1.64 | -0.0452 | 2.29 | 0.183 | 2.09
TCTATTAGTTGATTCGGGCAACCGAAACAGCGGA | 0.597 | 0.339 | 0.411 | 0.655 | 0.739 | 0.742 | -0.102 | 1.84 | 3.9 | 2.85 | 1.91 | 0.598 | 0.957 | 0.979 | 0.106 | 0.3 | 0.223 | 0.414 | 0.742 | 0.671
CATACAGGGTCAGCTAGGCCAGAATAGGGACGGC | 4.83 | 3.22 | -0.0324 | 2.38 | -0.0852 | 4.55 | 3.66 | 3.09 | 0.879 | 2 | 0.915 | 2.41 | 0.965 | 0.203 | 0.999 | 2.22 | 0.0161 | 2.91 | 0.818 | 4.16
CCTGCTAGGTCAATGGTCAGCTAGAGCAGCTCGC | 2.73 | 1.95 | -0.206 | 1.03 | -0.0711 | 3.04 | 4.26 | 5.05 | 2.14 | 4.51 | 4.03 | 3.86 | -0.82 | -0.691 | 1.03 | 0.552 | -0.638 | 1.5 | -0.363 | 3.71
TCGAGTAGGTCACCAATGGGGCATTCAGCTTTCT | 3.29 | 3.16 | -0.128 | 2.79 | -0.57 | 4.45 | 5.85 | 5.14 | 2.8 | 4.74 | 5.54 | 6.57 | 0.462 | 0.45 | 1.71 | 2.42 | -0.543 | 3.13 | -0.919 | 3.84
GCTATTCGTTGAAAGGGCAACCGAATGATTCTCG | 0.141 | 0.488 | 0.342 | 0.644 | -0.0285 | 1.61 | 1.23 | 2.56 | 0.831 | 2.16 | 0.00432 | 0.413 | 0.733 | 0.234 | 0.801 | 0.591 | -0.255 | 0.689 | 0.463 | 1.8
CGTCAAAGTTCAACTAAGGGAACGTAAAGCACGC | 6.99 | 6.08 | 3.68 | 3.74 | 1.85 | 4.93 | 4.78 | 5.73 | 1.94 | 4.2 | 0.0961 | 1.71 | 0.646 | 0.162 | 2.6 | 4.91 | 3.23 | 3.84 | 1.55 | 5.25
TCTCGCAGGACACGAAGGTCAGAGCTTTCCAGAG | 1.36 | 1.16 | 0.275 | 1.43 | -0.948 | 1.92 | 0.556 | 1.75 | 1.75 | 1.74 | 1.49 | 0.67 | -1.01 | -1.42 | 0.787 | 1.44 | -0.0691 | 1.81 | -0.422 | 2.74
GCTATTAGTTGAAAGGGCAACAGAATGATTCTCG | 0.533 | 0.675 | 0.402 | 0.947 | -0.00324 | 2.47 | 3.11 | 4.2 | 2.77 | 4.54 | 0.52 | 1.11 | 0.63 | 0.276 | 1.36 | 0.774 | 0.784 | 1.47 | 1.15 | 2.09
GCTGCTAGCTCAGGTTGGTCAGCTAACGGGTACG | -0.68 | -0.822 | -0.914 | -0.935 | -1.25 | -1.08 | -0.612 | -0.997 | -1.04 | -0.839 | -0.142 | -0.678 | -1.21 | -1.62 | -1.31 | -0.81 | -0.881 | -0.76 | -2.27 | -0.463
